From PubChem BioAssay AID488864 (Broad Institute, 2010)
Entries with a potency or affinity are not part of this list. Calls of active or inactive are those of the source.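 How the source made its calls: active means ATP signal reduced by compound, with fitted active dose under ten times the top valid tested dose; inactive means the rest, compounds that increase ATP levels included.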

Test: INS-1E beta-cell viability without cytokines, dose response, cytotoxicity control for beta-cell cytokine protection project, CellTiter-Glo luminescence, dry powder (AID 488864)
Conditions: INS-1E rat beta cells, 48 h, no cytokines; series mostly up to 26 µM; activity change, negative = ATP decrease: at the top concentration

| SMILES | activity change, negative = ATP decrease |
| --- | --- |
| COc1ccc(S(=O)(=O)N(C)C[C@@H]2Oc3c(NS(=O)(=O)c4ccc(Cl)cc4)cccc3C(=O)N([C@@H](C)CO)C[C@H]2C)cc1 | 2.03% (inactive) |
| C[C@H]1CN([C@@H](C)CO)C(=O)c2cccc(NC(=O)NC3CCCCC3)c2O[C@@H]1CN(C)S(C)(=O)=O | -1.82% (inactive) |
| C[C@@H]1CN([C@@H](C)CO)C(=O)c2cccc(NC(=O)Nc3cccc4ccccc34)c2O[C@H]1CN(C)S(=O)(=O)c1cccs1 | 8.1% (inactive) |
| COc1ccc(S(=O)(=O)N(C)C[C@@H]2Oc3c(NS(=O)(=O)c4ccc(F)cc4)cccc3C(=O)N([C@@H](C)CO)C[C@H]2C)cc1 | 0.223% (inactive) |
| COc1ccc(S(=O)(=O)N(C)C[C@@H]2Oc3c(NC(=O)Nc4cccc5ccccc45)cccc3C(=O)N([C@@H](C)CO)C[C@H]2C)cc1F | 12% (inactive) |
| COc1ccc(S(=O)(=O)N(C)C[C@@H]2Oc3c(NC(=O)Nc4cccc5ccccc45)cccc3C(=O)N([C@@H](C)CO)C[C@H]2C)cc1Cl | 15.4% (inactive) |
| C[C@@H]1CN([C@H](C)CO)C(=O)c2cccc(NC(=O)Nc3cccc4ccccc34)c2O[C@H]1CN(C)S(=O)(=O)c1ccc(Cl)cc1 | 6.88% (inactive) |
| COc1ccc(S(=O)(=O)N(C)C[C@@H]2Oc3c(NC(=O)Nc4cccc5ccccc45)cccc3C(=O)N([C@@H](C)CO)C[C@@H]2C)cc1 | 3.54% (inactive) |
| C[C@@H]1CN([C@@H](C)CO)C(=O)c2cccc(NC(=O)Nc3cccc4ccccc34)c2O[C@H]1CN(C)S(=O)(=O)c1ccccc1 | 6.66% (inactive) |
| COc1cccc(S(=O)(=O)N(C)C[C@@H]2Oc3c(NC(=O)Nc4cccc5ccccc45)cccc3C(=O)N([C@@H](C)CO)C[C@H]2C)c1 | 3.81% (inactive) |
| C[C@@H]1CN([C@H](C)CO)C(=O)c2cccc(NC(=O)Nc3ccccc3)c2O[C@H]1CN(C)S(=O)(=O)c1ccc(F)cc1 | 1.43% (inactive) |
| COc1ccc(S(=O)(=O)N(C)C[C@@H]2Oc3c(NC(=O)Nc4cccc5ccccc45)cccc3C(=O)N([C@@H](C)CO)C[C@H]2C)cc1 | 11.3% (inactive) |
| C[C@@H]1CN([C@@H](C)CO)C(=O)c2cccc(NC(=O)Nc3cccc4ccccc34)c2O[C@H]1CN(C)C(=O)Nc1ccc(C(F)(F)F)cc1 | -5.68% [at 23.5 µM] (inactive) |
| COc1ccc(S(=O)(=O)N(C)C[C@@H]2Oc3c(NC(=O)Nc4cccc5ccccc45)cccc3C(=O)N([C@H](C)CO)C[C@@H]2C)cc1 | 1.09% (inactive) |
| COc1ccc(S(=O)(=O)N(C)C[C@@H]2Oc3c(NC(=O)Nc4ccc(F)cc4)cccc3C(=O)N([C@H](C)CO)C[C@H]2C)cc1 | 1.45% (inactive) |
| COc1ccc(S(=O)(=O)N(C)C[C@@H]2Oc3c(NS(C)(=O)=O)cccc3C(=O)N([C@@H](C)CO)C[C@H]2C)cc1 | 4.08% (inactive) |
| Cc1ccc(S(=O)(=O)N(C)C[C@@H]2Oc3c(NC(=O)Nc4cccc5ccccc45)cccc3C(=O)N([C@H](C)CO)C[C@H]2C)cc1 | 5.66% [at 23.5 µM] (inactive) |
| C[C@@H]1CN([C@@H](C)CO)C(=O)c2cccc(NC(=O)Nc3cccc4ccccc34)c2O[C@H]1CN(C)S(C)(=O)=O | 1.3% (inactive) |
| COc1ccc(S(=O)(=O)N(C)C[C@@H]2Oc3c(NC(=O)Nc4ccccc4)cccc3C(=O)N([C@@H](C)CO)C[C@H]2C)cc1 | 2.87% (inactive) |
| COc1ccc(S(=O)(=O)N(C)C[C@@H]2Oc3c(NC(=O)Nc4ccc5c(c4)OCO5)cccc3C(=O)N([C@@H](C)CO)C[C@H]2C)cc1 | 9.54% (inactive) |
| COc1ccc(S(=O)(=O)N(C)C[C@@H]2Oc3c(NS(=O)(=O)c4cn(C)cn4)cccc3C(=O)N([C@@H](C)CO)C[C@H]2C)cc1 | -1.6% (inactive) |
| C[C@@H]1CN([C@@H](C)CO)C(=O)c2cccc(NC(=O)Nc3cccc4ccccc34)c2O[C@H]1CN(C)S(=O)(=O)c1ccc2c(c1)OCC2 | 7.13% (inactive) |
| COc1ccc(S(=O)(=O)N(C)C[C@@H]2Oc3c(NS(=O)(=O)c4ccc(C)cc4)cccc3C(=O)N([C@@H](C)CO)C[C@H]2C)cc1 | 7.96% [at 23.5 µM] (inactive) |
| Cc1ccc(S(=O)(=O)N(C)C[C@@H]2Oc3c(NC(=O)Nc4ccccc4)cccc3C(=O)N([C@H](C)CO)C[C@H]2C)cc1 | 0.0817% (inactive) |
| C[C@@H]1CN([C@@H](C)CO)C(=O)c2cccc(NC(=O)Nc3cccc4ccccc34)c2O[C@H]1CN(C)CC1CC1 | 0.187% (inactive) |
| COc1ccc(NC(=O)Nc2cccc3c2O[C@@H](CN(C)S(=O)(=O)c2ccc(OC)cc2)[C@H](C)CN([C@@H](C)CO)C3=O)cc1 | 4.11% (inactive) |
| C[C@@H]1CN([C@@H](C)CO)C(=O)c2cccc(NC(=O)Nc3cccc4ccccc34)c2O[C@H]1CN(C)S(=O)(=O)c1ccc(Cl)cc1 | 3.29% (inactive) |
| COc1ccccc1S(=O)(=O)N(C)C[C@@H]1Oc2c(NC(=O)Nc3cccc4ccccc34)cccc2C(=O)N([C@@H](C)CO)C[C@H]1C | 10% (inactive) |
